KinaseGlo FLuc = Counterscreen for Luciferase (Kinase-Glo TM) Inhibition; Potency, µM (doses to about 38.3 µM), for the others: at the top dose activity change, negative = inhibition, usual class: inhibitors; 0.28% of 200,000 active; Luciferin 4-monooxygenase (Photuris pensylvanica), Q27757; Kinase-Glo luciferase, ATP luminescence, 8 min; note: % is set by controls: 0 for no effect and ±100 for the full control effect; nearly all actives have a fitted effect of over 60% in size
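Substrate mix (final 50 mM imidazole pH 7.2, 50 mM KCl, 7 mM MgCl2, 10 uM ATP, 0.01% Tween 20, 0.05% BSA) plus pin-tool compound, then Kinase-Glo detection mix; 8 min ambient, luminescence read.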
Rango dissoc inh = qHTS Assay for Inhibitors of RanGTP induced Rango (Ran-regulated importin-beta cargo) - Importin beta complex dissociation; Snurportin-1 (Homo sapiens) + GTP-binding nuclear protein Ran (Homo sapiens) + Importin …; Biochemical FRET Rango-importin beta, RanGTP-induced dissociation; Potency, µM (series often up to 46.1 µM), without a hit: top-dose activity change, negative = inhibition; 0.071% of 340,000 active; AID 540253, 2011; calls by dose curve; note: % of control where 0% means no effect; nearly all actives have a fitted effect of over 45% in size
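Compounds sat 5 min at room temperature with 0.1 uM Rango biosensor plus 0.25 uM importin beta, then FRET pre-read. RanGTP-RCC1 (0.6 uM Ran, 2mM GTP, 0.2 uM RCC1) added for 45 min, and the CFP/YFP post-read measured blocked complex dissociation.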
Chronic BCR inh = qHTS Assay to Find Inhibitors of Chronic Active B-Cell Receptor Signaling | ABC-DLBCL IkBa-CBG/CBR reporter, luminescence ratio, 4 h | Potency, µM (series often up to 46.1 µM), without a hit: at the top dose activity change, negative = inhibition, hits mostly inhibitors | 0.05% of 340,000 active | AID 493014, 2011; active = well fitted inhibition curve with a large enough effect in the signal ratio, with a control signal flat, not every such curve was filed as active; inconclusive = small, poorly fitted or top-dose-only effect, or effect the other way, or a change in a side signal; the % refers to the signal ratio;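 note: plate controls were basal doxycycline-induced cells for no effect and cells given 10 µM MG132 for full effect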
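Concentration-response series (up to 46 uM) were applied to TMD8 dual-reporter cells for 4 h at 37C with doxycycline. Green/red ratio, after filter-overlap correction, defined %Activity; red signal alone was normalised to basal cells and zero luminescence.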
Rango complex inh = qHTS Assay for Inhibitors of Rango (Ran-regulated importin-beta cargo) - Importin beta complex formation; Importin subunit beta-1 (Homo sapiens), Q14974; Rango CFP/YFP FRET sensor + importin beta, 45 min; Potency, µM (doses to about 92.2 µM), without a hit: at the highest dose inhibition of complex formation; 0.031% of 340,000 active; calls by dose curve;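 note: 0% = DMSO wells and 100% = buffer wells lacking importin beta; nearly all actives have a fitted effect of over 15% in size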
Target sequence (Q14974 whole entry, looked up): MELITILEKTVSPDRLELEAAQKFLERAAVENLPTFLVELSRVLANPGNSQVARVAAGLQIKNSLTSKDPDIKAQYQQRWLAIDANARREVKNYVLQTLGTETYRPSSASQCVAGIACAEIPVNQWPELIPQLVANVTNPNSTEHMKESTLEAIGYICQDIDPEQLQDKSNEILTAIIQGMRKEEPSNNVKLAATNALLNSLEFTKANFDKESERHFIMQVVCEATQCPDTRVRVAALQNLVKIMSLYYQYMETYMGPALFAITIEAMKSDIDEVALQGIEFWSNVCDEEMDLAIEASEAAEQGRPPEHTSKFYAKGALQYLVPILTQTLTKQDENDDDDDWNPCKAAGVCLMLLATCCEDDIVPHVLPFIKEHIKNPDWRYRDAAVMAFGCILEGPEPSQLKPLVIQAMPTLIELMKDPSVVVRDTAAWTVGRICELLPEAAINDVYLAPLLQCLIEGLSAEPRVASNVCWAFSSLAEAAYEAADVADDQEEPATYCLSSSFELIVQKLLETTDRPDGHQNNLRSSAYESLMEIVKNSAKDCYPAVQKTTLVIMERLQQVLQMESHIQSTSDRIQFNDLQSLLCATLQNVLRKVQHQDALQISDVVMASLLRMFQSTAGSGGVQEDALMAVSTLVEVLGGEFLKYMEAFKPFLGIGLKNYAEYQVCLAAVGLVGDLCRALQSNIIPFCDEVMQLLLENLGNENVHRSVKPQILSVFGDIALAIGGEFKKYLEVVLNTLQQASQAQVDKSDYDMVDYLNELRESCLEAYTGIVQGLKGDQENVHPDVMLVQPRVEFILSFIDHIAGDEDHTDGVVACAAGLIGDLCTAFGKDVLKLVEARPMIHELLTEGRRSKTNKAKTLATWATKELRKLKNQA
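FRET biosensor (snurportin 1 IBB flanked by EYFP and cerulean), 50 nM, with compound 5 min, then 0.125 microM importin beta in PBS, 1 mM DTT, 0.02% Tween-20, 0.1% BSA. CFP/YFP ratio read after 45 min at room temperature; pre-read flags interference.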
Lamin A splicing = qHTS Assay for Modulators of Lamin A Splicing; HeLa LMNA splicing GFP/RFP minigene ratio, 48 h; 0.01% of 200,000 active; AID 1487, 2009; Potency, µM (series often up to 46.1 µM), for inactives: top-dose ratio change, negative = inhibition, hits mostly inhibitors; active = well fitted inhibition curve with a large enough effect in the signal ratio, with a control signal flat, not every such curve was filed as active; inconclusive = small, poorly fitted or top-dose-only effect, or effect the other way, or a change in a side signal; the % refers to the signal ratio; note: % is set by controls: 0 for no effect and ±100 for the full control effect
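S3 HeLa cells stably expressing lamin A-EGFP splicing minigene plus DsRed2, 600 cells/well, 48 h compound exposure at 37C. Laser-scanning cytometry; analysed as GFP (500-530 nm)/RFP (575-640 nm) total intensity ratio; 0.5% DMSO vehicle.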
Tb PFK inh-1 = qHTS Assay to Find Inhibitors of T. brucei phosphofructokinase; ATP-dependent 6-phosphofructokinase (Trypanosoma brucei brucei), O15648; T. brucei PFK, ADP-Glo luminescence; Potency, µM (series often up to 57.5 µM), for the others: at the highest dose activity, negative = inhibition, actives largely listed as inhibitors; 0.17% of 330,000 active; AID 485367, 2010;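 note: 0% = uninhibited 1x PFK enzyme wells and -100% = no-enzyme wells; nearly all actives have a fitted effect of over 60% in size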
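In TEA buffer at pH 8.0 with 5 mM MgCl2, enzyme (1.25 nM) converted F6P (0.5 mM) and ATP (0.1 mM) for 45 min at room temperature. ADP product was read by luciferase luminescence.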
TbPFK ATP = Tb PFK orthogonal confirmatory assay using ATP depletion (Kinase-Glo Plus) as an alternative measure of Tb PFK activity: Hit Validation. Tb PFK enzyme, ATP depletion, Kinase-Glo Plus luminescence. AID 504636, 2011. shares compounds with Tb PFK inh-1. Potency, µM (titrated, usually from 57.5 µM), for the others: at the highest dose inhibition. 47% of 1,100 active; calls by dose curve; note: nearly all actives have a fitted effect of over 60% in size
Tb PFK inh-2 = Inhibitors of T. brucei phosphofructokinase: Hit Validation; shares compounds with Tb PFK inh-1; purified T. brucei PFK, ADP-Glo luminescence, 45 min; Potency, µM (titrated, usually from 57.5 µM), without a hit: at the top dose activity change, negative = inhibition, hits mostly inhibitors; 41% of 1,100 active;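 note: plate controls were full PFK enzyme control for no effect and no enzyme control for full effect; nearly all actives have a fitted effect of over 60% in size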
* = called active by the depositor; [ ] = another dose, or the depositor's remark. Compounds with a hit are over-represented: about 0.44% of the library has one in this group of screens. Unless noted, calls come from the whole dose curve; as a rule, active = well fitted curve in the direction sought with a large enough effect; inconclusive = small, poorly fitted or top-dose-only effect, or another doubt; inactive = no such curve, though single readings can be large; an effect the other way counts as inactive or inconclusive. Potency is the fitted concentration of half-maximal effect.

`O=c1[nH]c(=O)n(-c2ccc(Cl)cc2)c(O)c1C=Nc1ccc(S(=O)(=O)Nc2nccs2)cc1` gave KinaseGlo FLuc 1.0%, Rango dissoc inh -13.5%, Chronic BCR inh -0.6%, Rango complex inh -0.1%, Lamin A splicing 1.6% and Tb PFK inh-1 -0.1%.
Screening Cc1cccc(NC(=O)c2cccc(N3C(=O)C4C5C=CC(C6CC56)C4C3=O)c2)c1 (centres undefined) returned Rango dissoc inh 0.0%, Chronic BCR inh inconclusive, Rango complex inh -2.4% and Tb PFK inh-1 -12.0%.
O=C1NC(=O)C(=Cc2ccc(-c3ccc(Cl)cc3)o2)C(=O)N1 was read as Rango dissoc inh inconclusive, Chronic BCR inh inconclusive, Rango complex inh 4.6% and Tb PFK inh-1 -6.5%.
Cc1cc(C(=O)COC(=O)c2cc(Cl)c(O)c(Cl)c2)c(C)n1C was read as Rango dissoc inh -13.3%, Chronic BCR inh 1.0%, Rango complex inh -0.5%, Tb PFK inh-1 16.9µM*, TbPFK ATP inconclusive and Tb PFK inh-2 -18.2%.
For C[C@]12CC[C@@H]3[C@H](CCC4=CC(=O)CC[C@]43C)[C@]1(O)CC[C@@]2(O)C(=O)CO the results were KinaseGlo FLuc -5.2%[7.66 µM].
COc1ccc(-n2c(-c3ccco3)nc3ccccc3c2=O)cc1 was read as KinaseGlo FLuc -0.7%, Rango dissoc inh 20.8%, Chronic BCR inh -1.6%, Rango complex inh 3.3%, Lamin A splicing -0.6%[46 µM] and Tb PFK inh-1 1.5%.
For O=[N+]([O-])c1ccc(O)c([N+](=O)[O-])c1 the results were KinaseGlo FLuc -1.5%, Rango dissoc inh 8.9% and Rango complex inh 2.0%.
Screening COC(=O)c1c(NC(=O)Cc2cccs2)sc2c1CCCC2 returned KinaseGlo FLuc 0.0%, Rango dissoc inh 5.1%, Chronic BCR inh 11.8%, Rango complex inh -5.1%, Lamin A splicing inconclusive, Tb PFK inh-1 inconclusive, TbPFK ATP inconclusive and Tb PFK inh-2 inconclusive.
`O=C(COc1ccc([N+](=O)[O-])cc1)Nc1cc(C(=O)O)cc(C(=O)O)c1` gave KinaseGlo FLuc -1.6%, Rango dissoc inh 5.2%, Chronic BCR inh inconclusive, Rango complex inh 2.2%, Tb PFK inh-1 inconclusive, TbPFK ATP 13.5µM* and Tb PFK inh-2 26.9µM*.
`CCN1CC(CNC(=O)c2ccc3nc(Cc4cccc(Cl)c4)oc3c2)CC1=O` (centres undefined) gave Rango dissoc inh 9.8%, Chronic BCR inh inconclusive, Rango complex inh 2.9%, Tb PFK inh-1 inconclusive, TbPFK ATP inconclusive and Tb PFK inh-2 15.1µM*.
